The campaign covered roughly 330,000 compounds. About 1,700 (0.52%) were called active. The entries come from a sample that favours actives as a whole. Values without a mark were called inactive. Calls come from the whole dose curve; as a rule, active = well fitted inhibition curve with a large enough effect; inconclusive = small, poorly fitted or top-dose-only effect; inactive = no such curve, though single readings can be large or run the other way.
target: Beta-lactamase (Escherichia coli (strain K12)) (UniProt P00811); assay: qHTS Inhibitors of AmpC Beta-Lactamase (assay without detergent); settings: AmpC nitrocefin hydrolysis, absorbance 480 nm, 0.0001% Triton; series mostly up to 57.1 µM; activity change, negative = inhibition: at the top concentration; note: nearly all actives have a fitted effect of over 20% in size;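 for activity change, negative = inhibition: plate controls were no compound for no effect and no enzyme for full effect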
Summary of the method: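 20 mM phosphate pH 7.0 + 0.01% (detergent screen) or 0.0001% Triton X-100; 5.3 nM AmpC reagent; cpd preinc 15 min RT; nitrocefin (800 uM stock) to start; A480 q20 s × 4 min; Activity was normalised to no-enzyme and no-compound control wells.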
Potency is the fitted concentration of half-maximal effect.

Chain of Beta-lactamase (Escherichia coli (strain K12)) (P00811 whole entry, looked up): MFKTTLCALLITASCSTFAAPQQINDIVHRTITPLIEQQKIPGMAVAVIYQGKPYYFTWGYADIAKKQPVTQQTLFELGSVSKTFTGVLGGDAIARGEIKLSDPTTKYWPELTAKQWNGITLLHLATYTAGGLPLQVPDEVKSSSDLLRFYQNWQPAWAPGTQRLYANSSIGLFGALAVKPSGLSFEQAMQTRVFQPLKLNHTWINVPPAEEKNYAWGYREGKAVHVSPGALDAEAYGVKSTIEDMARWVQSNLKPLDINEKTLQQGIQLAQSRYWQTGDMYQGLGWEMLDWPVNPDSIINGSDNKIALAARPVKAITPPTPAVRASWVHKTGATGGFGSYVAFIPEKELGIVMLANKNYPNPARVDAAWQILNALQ

SMILES	Potency	activity change, negative = inhibition
CC(O)c1nc2c(c(=O)n(C)c(=O)n2C)n1C (stereo not given)	–	-0.321%
CCc1ccc(CN(C)C(C)C(=O)Nc2ccc(S(=O)(=O)N3CCCC3)cc2)cc1 (stereo not given)	–	3.82%
Cc1cc(=O)oc(C)c1C(=O)Nc1cnc2ccccc2c1	–	-8.5%
Cc1csc2ncc(C(=O)N(Cc3ccccc3)c3ccccn3)c(=O)n12	5.62 µM (active)	–
CCOc1ccc(N2C(=O)CN(c3cccc4ccccc34)C2=S)cc1	10 µM (active)	–
CCOC(=O)N1CCN(Cc2oc(CO)cc(=O)c2O)CC1	–	-9.1%
O=C(NC1CCN(C(=S)NCc2ccco2)CC1)c1ccc(F)cc1	–	-3.96%
CC(C)n1c(=O)c(C=Nc2ccc(Br)cc2)c(O)n(Cc2ccco2)c1=O	14.1 µM (active)	–
CCOc1ccc(CN2CCNC(=O)C2CC(=O)NCCCC2CCCC2)cc1 (stereo not given)	–	150%
CCn1c(SCCC(C)C)nnc1-c1c[nH]c2ccccc12	–	-14.4%
Cc1csc(=O)n1CC(=O)Nc1ccc(S(C)(=O)=O)cc1	–	-12.7%
CSc1ccccc1NC(=O)c1cc(C2CC2)on1	–	-8.82%
CC1CCCN(Cc2nc3c(c(=O)n(C)c(=O)n3C)n2CC(=O)c2ccccc2)C1 (stereo not given)	–	123%
O=C(CSc1nnc(-c2ccncc2)n1C1CCCCC1)Nc1ccccc1	–	29.1%
CCOC(=O)Cn1c2c(c(-c3ccccc3OC)cc1=O)CCCC2	–	-14.6%
S=C(NCCC1=CCCCC1)Nc1ccccc1	–	-29.9%
COc1ccc(C(=O)CC(=O)C(=O)Nc2cc([N+](=O)[O-])ccc2OC)cc1	–	-18.2%
O=C(NCCc1ccco1)C(=O)NCCC1CCCCN1S(=O)(=O)c1ccccc1 (stereo not given)	–	-16.1%
O=C(COc1ccc([N+](=O)[O-])cc1)Nc1cccc(C(=O)Nc2ccccc2C(=O)O)c1	–	0.212%
Cc1cc(C)cc(C(=O)NC2C(=O)N3C(C(=O)O)=C(CSc4nnc(C)s4)CSC23)c1 (stereo not given)	–	-28.5%
CCOC(=O)N1CCN(C(=O)CSc2nc(C)nc3c2c(=O)n(C)c(=O)n3C)CC1	–	-9.25%
Cc1ccc(-n2c(C)cc(C(=O)CSc3nnc4ccccn34)c2C)cc1	–	-0.189%
O=C1OC(NC(=O)c2ccccc2)C(N2CCOCC2)=C1Cl (stereo not given)	–	-19.8%
O=C(Cn1nc(Cc2cccnc2)c2ccccc2c1=O)NCC1CCCO1 (stereo not given)	0.501 µM (active)	–
CCC1Oc2ccccc2N(CC(=O)NCCCN2CCN(CC)CC2)C1=O (stereo not given)	–	1.42%

SMILES	Potency	activity change, negative = inhibition
O=C(NCc1ccccc1Cl)C(=O)NCC1CCCN1S(=O)(=O)c1cccs1 (stereo not given)	–	68%
O=C(NCC(c1ccco1)N1CCc2ccccc2C1)c1ccccc1Cl (stereo not given)	–	-3.02%
O=C(CSc1ccccc1)Nc1cccc(S(=O)(=O)N2CCCCC2)c1	–	-26.9%
CCC(C(=O)Nc1ncccn1)(C(F)(F)F)C(F)(F)F	–	-12.8%
COC(=O)c1ccc(COc2ccc(C#N)cc2)o1	–	-7.25%
COc1ccc(C2CC(c3ccc(C)cc3)Nc3ncnn32)cc1 (stereo not given)	–	43.2%
COC(=O)[C@@H]1CC(O)CN1C(=O)C12CC3CC(CC(C3)C1)C2 (stereo not given in full)	–	-9.8%
CC/C(C)=N/Nc1nc2sc3c(c2c(=O)[nH]1)CC(C)(C)OC3	1.12 µM (active)	–
O=C(CCc1ccccc1F)N1CCN(c2ccccc2)CC1	inactive	–
CCOC(=O)/C(=N\Nc1cc(Cl)ccc1Cl)N1CCN(C)CC1	–	142%
Cc1cc2ccccc2n1CCC(=O)O	–	4.27%
COc1ccccc1CNC(=O)C1CCCN(S(=O)(=O)c2cccc3cccnc23)C1 (stereo not given)	22.4 µM (active)	–
Cc1ccccc1-c1nc(CS(=O)(=O)CC(=O)NC(C)c2ccccc2)c(C)o1 (stereo not given)	–	17.9%
CC(NC(=S)Nc1ccccc1)C(c1cccs1)N1CCOCC1 (stereo not given)	–	5.27%
O=C(c1ccc(Cl)nc1)N1CCN(S(=O)(=O)c2ccc3c(c2)OCCO3)CC1	–	0.998%
Cc1cc(O)c(C(=O)/C=C/c2c(F)c(F)c(F)c(F)c2F)c(=O)o1	11.2 µM (active)	–
CSc1ccc(CCNC(=O)CS(=O)(=O)Cc2nc(-c3ccccc3F)oc2C)cc1	–	21.8%
COc1cccc(Cn2cc(/C=N/NC(=O)c3cc(O)cc(O)c3)c3ccccc32)c1	7.94 µM (active)	–
COc1ccccc1C1SCCN1C(=O)c1ccc([N+](=O)[O-])cc1 (stereo not given)	–	-44.7%
CC(=O)c1c(C)c[nH]c1C	–	-13.8%
O=C(NC1CC1)C1=C[C@H](c2c[nH]c3ccccc23)C[C@H](OCc2ccc(CO)cc2)O1	–	67.4%
CCOC(=O)C1C(c2ccc(O)cc2)NC(=O)NC1(O)C(F)(F)F (stereo not given)	–	1.51%
CCc1ccc(C(=O)NN=C2CCCCCC2)s1	–	-20.7%
Clc1ccc(C2CC(c3cccs3)n3ncnc3N2)cc1Cl (stereo not given)	0.708 µM (active)	–
Cc1cc(Nc2cccc(F)c2)n2ncnc2n1	–	-4.37%

From PubChem BioAssay AID485341 (National Center for Advancing Translational Sciences (NCATS), 2010)
